Assay outcomes (PubChem BioAssay)
SMN2 splice enh: SMN2 splice variant enhancement; HEK293 SMN2-luciferase splicing reporter, luminescence, 30-36 h; 210,000 tested, 2.8% active; Potency, µM (top dose mostly 46.1 µM), for inactives: at the top dose activity change, positive = activation, actives largely listed as activators; also: % of control where 0% means no effect; nearly all actives have a fitted effect of over 55% in size
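HEK293 cells carry an SMN2 minigene-luciferase reporter in which exon 7 inclusion puts luciferase in frame. Cells were seeded at 2000 cells/well, attached for 10-12 hours, then exposed to compounds for 30-36 hours at 37C before ONE-Glo luminescence.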
NPC1 prom act: activates the NPC1 promoter | Huh7 NPC1 promoter luciferase reporter, 24 h | Potency, µM (top dose mostly 9.22 µM), without a hit: top-dose activation, actives largely listed as activators | 320,000 tested, 2.4% active | AID 485313; also: % of control where 0% means no effect; nearly all actives have a fitted effect of over 60% in size
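NPC1 promoter–luciferase Huh7 cells; 24 h compound; luminescence.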
FLuc counter: inhibits or activates purified firefly luciferase, miR-21 counter-screen | P08659 | purified FLuc, Km substrates, luminescence inhibition | Potency, µM (top dose mostly 57.5 µM), for the others: at the top dose activity change, negative = inhibition, usual class: inhibitors | 360,000 tested, 6.9% active;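 also: plate controls were vehicle for no effect and reference inhibitor for full effect; nearly all actives have a fitted effect of over 55% in size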
Target sequence (P08659 whole entry, looked up): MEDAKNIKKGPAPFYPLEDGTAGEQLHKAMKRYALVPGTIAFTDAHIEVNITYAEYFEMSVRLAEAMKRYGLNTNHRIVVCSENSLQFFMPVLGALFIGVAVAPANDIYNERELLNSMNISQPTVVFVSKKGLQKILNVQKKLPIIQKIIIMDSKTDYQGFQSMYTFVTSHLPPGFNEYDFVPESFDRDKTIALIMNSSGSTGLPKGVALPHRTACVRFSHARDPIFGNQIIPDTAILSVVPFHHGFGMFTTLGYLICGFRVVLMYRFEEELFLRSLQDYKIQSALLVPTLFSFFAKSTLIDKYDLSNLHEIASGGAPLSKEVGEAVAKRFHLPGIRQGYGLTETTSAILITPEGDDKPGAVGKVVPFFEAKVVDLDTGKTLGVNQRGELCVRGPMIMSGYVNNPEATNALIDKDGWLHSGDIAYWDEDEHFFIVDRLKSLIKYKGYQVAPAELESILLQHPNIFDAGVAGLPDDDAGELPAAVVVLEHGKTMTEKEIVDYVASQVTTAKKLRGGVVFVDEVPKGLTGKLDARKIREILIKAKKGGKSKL
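Biochemical qHTS of compounds, final roughly 60 µM downward over six points, against 10 nM purified firefly luciferase using Km concentrations of substrates (10 uM D-luciferin, 10 uM ATP) in Tris acetate pH 7.5 buffer; luminescence output.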
Rab9 prom act: activators of Rab9 promoter | Huh7 Rab9 promoter-luciferase reporter, luminescence, 24 h | Potency, µM (top dose mostly 9.22 µM), without a hit: at the highest dose activation, negative = inhibition, actives largely listed as activators | 320,000 tested, 2.8% active | AID 485297; also: % of control where 0% means no effect; nearly all actives have a fitted effect of over 60% in size
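Quantitative HTS format; Huh7 Rab9-luciferase reporter cells (1500/well) receive compound 2 h post-plating, incubate 24 h at 37 °C, then get luciferase reagent for 10 min before luminescence reading.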
Luc counter: blocks Kinase-Glo luciferase, a counter-screen artifact; Q27757; Kinase-Glo luciferase, ATP luminescence, 8 min; Potency, µM (highest dose often 38.3 µM), without a hit: at the top dose activity change, negative = inhibition, usual class: inhibitors; 200,000 tested, 0.28% active; AID 1379; also: % is scaled to controls: 0 for no effect and ±100 for the full control effect; nearly all actives have a fitted effect of over 60% in size
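Recombinant Kinase-Glo luciferase, 10 uM ATP (linear range), luciferin; imidazole pH 7.2 / KCl / MgCl2 / Tween / BSA buffer; 8 min RT; luminescence.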
ELG1 genotox: induces genotoxicity in HEK293T cells with luciferase-tagged ELG1; 330,000 tested, 1.3% active; HEK293T ELG1-luciferase reporter, luminescence, 16 h; AID 504466; Potency, µM (titrated, usually from 46 µM), inactives show top-dose activity change, positive = activation, most hits filed as activators; also: % of control where 0% means no effect; nearly all actives have a fitted effect of over 60% in size
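Quantitative HTS format in 1536-well plates. HEK293T ELG1-luciferase reporter cells receive test compound and are incubated 16 hr at 37 °C, 5% CO2; ONE-Glo added, 30 min room temperature, then luminescence read.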
* marks the source's active call; other numbers are inactive results; [ ] = dose if it differs, or a comment. In the library only some 7.3% were active in any assay of this set; here they are far more common. Calls follow the shape of the dose curve; as a rule, active = well fitted curve in the direction sought with a large enough effect; inconclusive = small, poorly fitted or top-dose-only effect, or another doubt; inactive = no such curve, though single readings can be large; an effect the other way counts as inactive or inconclusive. Potency is read from the fitted curve at half-maximal effect.

Results for C/C=C/c1ccc(OCCOc2cc(C=O)ccc2OC)c(OC)c1 ?
SMN2 splice enh: 16µM*; NPC1 prom act: 12%; FLuc counter: 13µM*; Rab9 prom act: 8%; Luc counter: 0%; ELG1 genotox: 15%

What do the screens show for `O=C(O)c1ccccc1OCc1nc2ccccc2s1`?
NPC1 prom act: inconclusive; FLuc counter: 3.8µM*; Rab9 prom act: 11%; ELG1 genotox: inconclusive

What do the screens show for `Cc1ccc(NC(=O)c2snc3ccc(Cl)cc23)cc1C`?
SMN2 splice enh: 11µM*; NPC1 prom act: 9%; FLuc counter: 12µM*; Rab9 prom act: inconclusive; Luc counter: 0%; ELG1 genotox: 18%

How did COc1cccc(/C=C(\C#N)c2nc3ccc(C)cc3[nH]2)c1 do in these assays?
SMN2 splice enh: 24%; FLuc counter: 3.4µM*

Results for COc1ccc(C(C(C(=O)c2ccco2)N2CCOCC2)N2CCOCC2)cc1 (stereo not given) ?
SMN2 splice enh: -2%; NPC1 prom act: 0%; FLuc counter: 13µM*; Rab9 prom act: -7%; Luc counter: -3%; ELG1 genotox: 2%

Results for O=C(/C=C/c1ccco1)NCc1ccccn1 ?
SMN2 splice enh: 10%; NPC1 prom act: 0%; FLuc counter: -10%; Rab9 prom act: 11%; Luc counter: 0%; ELG1 genotox: 5%

How did CC(=O)c1sc(NC(=O)c2cnc(Cl)c(Cl)c2)nc1C do in these assays?
NPC1 prom act: 3%; FLuc counter: inconclusive; Rab9 prom act: -4%; ELG1 genotox: inconclusive

How did Cc1cccc(C(=O)Nc2nnc(-c3ccc(C(C)(C)C)cc3)s2)c1 do in these assays?
SMN2 splice enh: 1%; NPC1 prom act: 16%; FLuc counter: 11µM*; Rab9 prom act: 10%; Luc counter: -5%; ELG1 genotox: 9%

What do the screens show for `CCC(=O)Nc1ccc(C(=O)CSc2nc3ccccc3cc2CC)cc1`?
SMN2 splice enh: inconclusive; NPC1 prom act: -4%; FLuc counter: -2%; Rab9 prom act: -4%; Luc counter: 4%; ELG1 genotox: -6%

Results for COc1ccccc1CN(C)C(=O)c1ccc(COc2ccccc2)cc1 ?
NPC1 prom act: 2%; FLuc counter: -1%; Rab9 prom act: -1%; ELG1 genotox: -8%

What do the screens show for `CCN1CCN(CCC(=O)Nc2ccc(C)cc2)CC1`?
NPC1 prom act: 7%; FLuc counter: -1%; Rab9 prom act: -2%; ELG1 genotox: 1%

Results for Cc1ccc(-c2cc(C(F)(F)F)n3nc(-c4cccc(Br)c4)cc3n2)cc1 ?
SMN2 splice enh: -7%; FLuc counter: -3%

Results for Cc1ccc(-c2nc3ccccc3[nH]2)cn1 ?
NPC1 prom act: inconclusive; FLuc counter: 15µM*; Rab9 prom act: inconclusive; ELG1 genotox: inconclusive

Results for Cc1ccc(C(=O)Nc2ccc3c(c2)OCCO3)c(Cl)c1 ?
NPC1 prom act: 0.089µM*; FLuc counter: 0.43µM*; Rab9 prom act: 0.089µM*; ELG1 genotox: inconclusive

What do the screens show for `O=C(CSc1nc2ccsc2c(=O)n1NC(=O)c1ccccc1)Nc1nccs1`?
SMN2 splice enh: 20µM*; NPC1 prom act: 12%; FLuc counter: -7%; Rab9 prom act: 25%; Luc counter: -1%; ELG1 genotox: 7%

What do the screens show for `c1ccc2nc(C3=NCCN3)ccc2c1`?
SMN2 splice enh: 13%; NPC1 prom act: 3%[46.1 µM]; Rab9 prom act: 1%[46.1 µM]; Luc counter: -4%

How did COc1ccc(CNC(=O)c2ccc3nc(CCc4ccccc4)oc3c2)cc1 do in these assays?
FLuc counter: 2%

What do the screens show for `COc1ccc(/C=C2\CN(Cc3ccccc3)C/C(=C\c3ccc(OC)cc3)C2=O)cc1`?
SMN2 splice enh: -8%[1.84 µM]; NPC1 prom act: 0%; FLuc counter: 5%; Rab9 prom act: -4%; Luc counter: 2%; ELG1 genotox: -13%

What do the screens show for `O=C(COC(=O)/C=C/c1ccccc1)Nc1cccnc1Cl`?
NPC1 prom act: 5%; FLuc counter: inconclusive; Rab9 prom act: 9%; ELG1 genotox: 0%

How did O=C(Nc1ccccc1C(=O)O)c1ccc(NC(=O)C2CCCO2)cc1 (stereo not given) do in these assays?
NPC1 prom act: -4%; FLuc counter: 6.7µM*; Rab9 prom act: -2%; ELG1 genotox: 3%

What do the screens show for `COc1ccc(Nc2nc(N)nc(CSc3nccn3C)n2)cc1`?
NPC1 prom act: 1.4µM*; FLuc counter: 21µM*; Rab9 prom act: 1.8µM*; Luc counter: -2%; ELG1 genotox: inconclusive

How did Cc1cc(C)c(NC(=O)NC2CCCCC2)c(C)c1 do in these assays?
SMN2 splice enh: -5%; NPC1 prom act: -2%; FLuc counter: -2%; Rab9 prom act: -2%; Luc counter: 0%; ELG1 genotox: 0%

How did O=C(N/N=C/c1cn(-c2ccccc2)nc1-c1cc2ccccc2o1)c1ccccc1Br do in these assays?
SMN2 splice enh: 4.5µM*; NPC1 prom act: 3.2µM*; FLuc counter: 15µM*; Rab9 prom act: inconclusive; Luc counter: 6%; ELG1 genotox: inconclusive

Results for Cc1ccc(C)c(NS(=O)(=O)c2cc3c4c(c2)C(C)C(=O)N4CCC3)c1 (stereo not given) ?
FLuc counter: -3%

How did COc1ccc(-n2cnc3cc(NC(=O)c4ccco4)ccc32)cc1 do in these assays?
SMN2 splice enh: -16%; NPC1 prom act: 4%; FLuc counter: 13µM*; Rab9 prom act: 2%; Luc counter: -3%; ELG1 genotox: 15%

What do the screens show for `COc1ccc(NC(=O)CN(C)C(=O)c2ccc3ccccc3n2)cc1`?
ELG1 genotox: 1%

What do the screens show for `O=C(c1ccc2c(c1)OCCO2)N(Cc1cccnc1)c1nc2ccc(F)cc2s1`?
FLuc counter: 17µM*

What do the screens show for `COc1ccc(NC(=O)/C=C/c2cccc(Br)c2)cn1`?
NPC1 prom act: inconclusive; FLuc counter: 13µM*; Rab9 prom act: inconclusive; ELG1 genotox: -12%

Results for Cc1cc(C)c(S(=O)(=O)Nc2cccc(-c3cn4ccccc4n3)c2)c(C)c1 ?
FLuc counter: 9.5µM*

How did CCn1c(SCC(=O)Nc2ccc3[nH]c(=O)[nH]c3c2)nc2ccccc21 do in these assays?
NPC1 prom act: -1%; FLuc counter: 2%; Rab9 prom act: -3%; ELG1 genotox: 4%

Results for C/C(=N\NC(=S)NCCc1ccccc1)c1cccc(Br)c1 ?
SMN2 splice enh: 12%; NPC1 prom act: 4%; FLuc counter: -17%; Rab9 prom act: 5%; Luc counter: -2%; ELG1 genotox: -1%
